Our source for the outcome and AC50 values is PubChem BioAssay (EPA / NIEHS).

A short description of test [1]: TOX21_p53_BLA_p2_viability: Viability Assessment in the Tox21 HCT-116 p53 Agonism Beta-lactamase Assay, Phase 2 (AID 2283591).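 Further: actives lower the ATP signal meaning cytotoxicity.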 In short, it runs like this:
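HCT116 p53-bla cells, 4000/well, dosed after 5 h plating (217-fold dilution of DMSO stocks) and incubated 16 h at 37C. Viability taken as cellular ATP by CellTiter-Glo luminescence after 30 min RT; signal loss marks cytotoxicity.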

For test [2], the target named is Cellular tumor antigen p53 (Homo sapiens) (UniProt P04637). Briefly: TOX21_p53_BLA_p2_ratio: Tox21 HCT-116 p53 Agonism Beta-lactamase Assay, Ratio, Phase 2 (AID 2283592). An outline of the steps: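 An inducible beta-lactamase reporter in HCT116 cells signals p53 pathway activation. After 16 h chemical exposure at 37C, cells load CCF4-AM substrate for 2 h at room temperature; activity is the cleaved/uncleaved emission ratio relative to DMSO.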
Cellular tumor antigen p53 (Homo sapiens), sequence (P04637 whole entry, looked up): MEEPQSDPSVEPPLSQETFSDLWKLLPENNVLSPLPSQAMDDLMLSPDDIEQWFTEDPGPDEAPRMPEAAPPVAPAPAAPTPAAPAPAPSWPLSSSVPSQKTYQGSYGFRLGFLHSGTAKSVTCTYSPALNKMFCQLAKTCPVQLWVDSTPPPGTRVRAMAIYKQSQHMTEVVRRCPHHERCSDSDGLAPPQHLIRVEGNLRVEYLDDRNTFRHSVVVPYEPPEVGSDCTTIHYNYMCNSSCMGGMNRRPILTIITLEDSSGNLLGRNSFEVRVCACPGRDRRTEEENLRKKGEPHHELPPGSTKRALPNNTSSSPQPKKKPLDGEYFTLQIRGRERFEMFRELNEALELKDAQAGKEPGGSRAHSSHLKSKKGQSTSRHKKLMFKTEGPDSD

Test [3] can be described thus: TOX21_p53_BLA_p3_viability: Viability Assessment in the Tox21 HCT-116 p53 Agonism Beta-lactamase Assay, Phase 3 (AID 2283593).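 Further: cells exposed to compound for 16 h before reading.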 In short, it runs like this:
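HCT116 cells, 4000/well, dosed 5 h after plating by pin transfer (217-fold dilution from DMSO stock) and incubated 16 h at 37C, 5% CO2. Viability read as ATP luminescence with CellTiter-Glo after 30 min at room temperature.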

In test [4] the target is Cellular tumor antigen p53 (Homo sapiens) (UniProt P04637). Briefly: TOX21_p53_BLA_p3_ratio: Tox21 HCT-116 p53 Agonism Beta-lactamase Assay, Ratio, Phase 3 (AID 2283596). In short, it runs like this:
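HCT116 p53-bla cells (4000/well) given compound in DMSO (217-fold dilution) after 5 h, incubated 16 h at 37C. CCF4-AM substrate 2 h at room temperature; 460/530 nm emission ratio, gain fitted against DMSO.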

The target is the same in test [5]. Put plainly: TOX21_p53_BLA_p5_ratio: Tox21 HCT-116 p53 Agonism Beta-lactamase Assay, Ratio, Phase 5 (AID 2283599). An outline of the steps:
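HCT-116 p53-bla cells (4000/well) plated 5 h, dosed with compound (217-fold DMSO dilution) for 16 h at 37 C; CCF4-AM substrate 2 h at room temperature. Activity is the 460/530 nm emission ratio (405 nm excitation), fitted in gain-of-signal direction versus DMSO.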

Test [6] can be described thus: TOX21_p53_BLA_p5_viability: Viability Assessment in the Tox21 HCT-116 p53 Agonism Beta-lactamase Assay, Phase 5 (AID 2283600). An outline of the steps:
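Counter-readout for cytotoxicity: ATP-dependent luminescence from CellTiter-Glo, read in the beta-lactamase wells after 30 min at RT, following a 16 h compound exposure at 37C.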

Test [7] has as its target Cellular tumor antigen p53 (Homo sapiens) (UniProt P04637). Briefly: TOX21_p53_BLA_p4_ratio: Tox21 HCT-116 p53 Agonism Beta-lactamase Assay, Ratio, Phase 4 (AID 2283601). In short, it runs like this: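 HCT-116 p53 beta-lactamase reporter cells (4000/well) preincubated 5 h, then compound (217-fold dilution of DMSO stock) for 16 h at 37C. CCF4-AM substrate added 2 h at room temperature; 460/530 nm emission ratio fitted upward versus DMSO.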

The nature of test [8]: CCTE_Harrill_HTTr_Viability_MCF7: CCTE's 6-hour Cell Viability Assessment for the High-Throughput Transcriptomics (HTTr) Platform, in MCF-7 cells cultured in DMEM + 10% fetal bovine serum, Harrill Lab (AID 2284010; active means hit-call score of the fitted dose curve at least 0.9, where 1 is the maximum; inactive means score below 0.9). An outline of the steps: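 Membrane integrity was scored by high-content imaging of propidium iodide dye exclusion after a 6 h exposure across an eight-point dilution series. Data were fitted bidirectionally relative to DMSO as negative control and baseline.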

Test [9] is described as follows: CCTE_Harrill_HTTr_Apoptosis_MCF7: CCTE's 6-hour Apoptosis Assessment for the High-Throughput Transcriptomics (HTTr) Platform, in MCF-7 cells cultured in DMEM + 10% fetal bovine serum, Harrill Lab (AID 2284011; active means hit-call score of the fitted dose curve at least 0.9, where 1 is the maximum; inactive means score below 0.9). In short, it runs like this:
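Cells are dosed with test chemicals at eight concentrations and imaged 6 hours later for caspase-3/7 activity using a green fluorogenic detection reagent. Activity is fitted in both directions against DMSO controls.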

A short description of test [10]: TOX21_TR_RXR_BLA_Agonist_Followup_viability: Viability Assessment in the Tox21 Thyroid Hormone Receptor beta Retinoid X Receptor alpha (RXRa) Agonism Beta-lactamase (BLA) Follow-Up Assay (AID 2283970). An outline of the steps: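 RXRa-UAS-bla HEK293T cells seeded at 2,500/well in phenol red-free DMEM with 2% charcoal-stripped FBS, exposed to compound 16h at 37C/5% CO2 in qHTS. Viability read by CellTiter-Glo ATP luminescence; bidirectional fitting against DMSO baseline, signal loss indicating cytotoxicity.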

The test system of test [11] is Brachyury (BRA) Protein Expression, Deisenroth Lab, TBXT (gene 6862). Put plainly: CCTE_Deisenroth_DEVTOX-GLR_legacy_Bra: (Legacy) CCTE's DevTox GLR-Endo Assay Evaluation of Brachyury (BRA) Protein Expression, Deisenroth Lab (AID 2284329; active means hit-call score of the fitted dose curve at least 0.9, where 1 is the maximum; inactive means score below 0.9). An outline of the steps: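 RUES2-GLR human pluripotent cells are differentiated for 48 h and receive two chemical exposures 24 h apart, at 10 concentrations from 1 nM to 200 uM. Cells are fixed, nuclei stained and imaged. Bra+ cells are those with mean Bra intensity over 5x BMAD above the pluripotent control median, expressed as a percentage of cell count, after subtracting the 0.2% DMSO control median.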

Test [12] has as its system SRY-box transcription factor 2 (SOX2) Protein Expression, Deisenroth Lab, SOX2 (gene 6657). Briefly: CCTE_Deisenroth_DEVTOX-GLR_Endo_SOX2: CCTE's DevTox GLR-Endo Assay Evaluation of SRY-box transcription factor 2 (SOX2) Protein Expression, Deisenroth Lab (AID 2284412). An outline of the steps: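 RUES2-GLR human pluripotent cells were seeded 24 h, then differentiated 48 h with two chemical exposures 24 h apart. Cells were fixed, nuclei stained and imaged by high-content microscopy. Endpoint is %SOX2+ cells over cell count, minus 0.2% DMSO control; 10-point series 1 nM–200 uM.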

Test [13] concerns Brachyury (BRA) Protein Expression, TBXT (gene 6862). Briefly: CCTE_Deisenroth_DEVTOX-GLR_Endo_BRA: CCTE's DevTox GLR-Endo Assay Evaluation of Brachyury (BRA) Protein Expression, Deisenroth Lab (AID 2284417; active means hit-call score of the fitted dose curve at least 0.9, where 1 is the maximum; inactive means score below 0.9). An outline of the steps:
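Endpoint is the fraction of BRA reporter-positive cells over total nuclei, corrected by subtracting the 0.2% DMSO value. Chemicals (1 nM - 200 uM, 10 points) were dosed twice during 48 h differentiation of RUES2-GLR cells, read by imaging.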

Test [14] in a line: CCTE_Deisenroth_DEVTOX-GLR_Endo_CellCount: Viability Assessment in CCTE's DevTox GLR-Endo Assay, Deisenroth Lab (AID 2284420; active means hit-call score of the fitted dose curve at least 0.9, where 1 is the maximum; inactive means score below 0.9). An outline of the steps:
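Viability in differentiating RUES2-GLR cultures is scored by fluorescent nuclear counts after 48 h and two 24-hourly chemical treatments, as percent change from the 0.2% DMSO control.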

Test [15] relates to SRY-box transcription factor 17 (SOX17) Protein Expression, Deisenroth Lab, SOX17 (gene 64321). Put plainly: CCTE_Deisenroth_DEVTOX-GLR_Pluri_SOX17: CCTE's DevTox GLR-Pluri Assay Evaluation of SRY-box transcription factor 17 (SOX17) Protein Expression, Deisenroth Lab (AID 2284427). An outline of the steps: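 Seed cells 24 h; differentiate 48 h, dosing at 0 and 24 h (1 nM - 200 uM); fix, stain nuclei, image 5 fields per well; count SOX17+ cells over total cells and subtract 0.2% DMSO control.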

For test [16], the system named is SRY-box transcription factor 2 (SOX2) Protein Expression, Deisenroth Lab, SOX2 (gene 6657). Put plainly: CCTE_Deisenroth_DEVTOX-GLR_Pluri_SOX2: CCTE's DevTox GLR-Pluri Assay Evaluation of SRY-box transcription factor 2 (SOX2) Protein Expression, Deisenroth Lab (AID 2284428; active means hit-call score of the fitted dose curve at least 0.9, where 1 is the maximum; inactive means score below 0.9). In short, it runs like this:
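SOX2 expression frequency is scored in a human pluripotent reporter line, RUES2-GLR, exposed to chemicals twice over 48 h. Imaging-based SOX2+ cell percentage is normalized as change versus 0.2% DMSO.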

Test [17] relates to Brachyury (BRA) Protein Expression, Deisenroth Lab, TBXT (gene 6862). Put plainly: CCTE_Deisenroth_DEVTOX-GLR_Pluri_BRA: CCTE's DevTox GLR-Pluri Assay Evaluation of Brachyury (BRA) Protein Expression, Deisenroth Lab (AID 2284429). An outline of the steps: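 RUES2-GLR human pluripotent cells differentiated 48 hours with two chemical exposures 24 hours apart, 10-point series 1 nM–200 uM. Fixed, nuclear-stained, imaged; endpoint is percent BRA+ cells minus 0.2% DMSO control.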

Test [18] can be described thus: CCTE_Deisenroth_DEVTOX-GLR_Pluri_CellCount: Viability Assessment in CCTE's DevTox GLR-Pluri Assay Evaluation of Total Cell Counts, Deisenroth Lab (AID 2284430; active means hit-call score of the fitted dose curve at least 0.9, where 1 is the maximum; inactive means score below 0.9). An outline of the steps: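 RUES2-GLR human pluripotent cells, seeded 24 h, then differentiated 48 h with two chemical exposures 24 h apart; 10-point series 1 nM - 200 uM. Fixed, nuclear-stained, imaged (5 fields/well); nuclei count as % change vs 0.2% DMSO.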

SMILES strings stand for the structures. Records with an inconclusive call do not appear. Calls of active or inactive are those of the source. How the source made its calls, unless noted: active means hit-call score of the fitted dose curve at least 0.9, where 1 is the maximum; inconclusive means response in the unintended direction; inactive means score below 0.9.

Regarding `CC1CN(c2ccccc2)NC1=O` (stereo not drawn), the result in [1], in [2], in test [3], in test [4], in [5] and in test [6] was inactive. In test [7], the outcome was inactive.

For orientation: AC50 means the midpoint of the concentration-response curve, whichever way the signal moves. Turning to `Nc1nc2ccc(OC(F)(F)F)cc2s1`, the compound was classed as inactive in test [1] and in [3]. The half-maximal activity concentration (AC50) in test [2] was 7.3 µM (active); in test [4], 7.29 µM (active); in [5], 23.9 µM (active); in test [7], 11.3 µM (active).

As to `COC(=O)N/N=C/c1c[n+]([O-])c2ccccc2[n+]1[O-]`, the result in test [1], in test [2], in test [3], in test [4], in test [5] and in test [7] was inactive.

Turning to `CC1=C(C)C(=O)C(CCCCC#CCCCC#CCO)=C(C)C1=O`, the result in test [1], in test [2], in [3], in test [4], in [5] and in test [7] was inactive.

In the case of `O=C(OOC(=O)c1ccccc1)c1ccccc1`, the compound was classed as inactive in [1], in [2], in [3], in test [4], in [5] and in test [6]. The result in test [7], in [8] and in [9] was inactive.

Regarding `CC(C)(C)OC(=O)c1ccccc1C(=O)O`, the compound was classed as inactive in test [1], in [2], in test [3], in test [4], in test [5] and in test [6]. In addition, the result in test [7] was inactive.

As to `O=C(O)CCC(=O)OC[C@@H](NC(=O)C(Cl)Cl)[C@H](O)c1ccc([N+](=O)[O-])cc1`, the call in test [1], in test [2], in test [3], in test [4] and in [6] was inactive.

As for `CCN(CC)CCC(=O)N1c2ccccc2Sc2ccc(Cl)cc21`, the result in [1], in test [2], in test [3], in test [4], in test [5] and in test [7] was inactive.

For `Cc1cccc(Nc2ncccc2C(=O)O)c1C`, the outcome in test [1], in test [2], in test [3], in test [4], in [5] and in test [7] was inactive.

In the case of `NCCc1cnc[nH]1`, the compound was classed as inactive in [1], in test [2], in test [3], in test [4], in test [5] and in test [7].

As for `CC1=C(/C=C/C(C)=C/C=C/C(C)=C\C(=O)O)C(C)(C)CCC1`, the result in test [1], in test [2], in test [5], in test [6], in [7] and in [10] was inactive. Also, the concentration at half-maximal activity (AC50) in test [3] is 42.9 µM (active); in test [4], 87.3 µM (active); in test [11], 100 µM (active); in [12], 69.5 µM (active); in test [13], 28 µM (active); in test [14], 10.7 µM (active). The AC50 was 20.2 µM (active) in [15], 1.78 µM (active) in [16], 16.7 µM (active) in test [17] and 19 µM (active) in [18].

As for `CCCCC(C)C(=O)O` (stereo not drawn), the compound was classed as inactive in [1], in test [2], in test [3], in [4], in test [5] and in test [7].

For the compound `Nc1ccc(S(=O)(=O)Nc2ccccn2)cc1`, the compound was called inactive in [1], in [2], in [3], in test [4], in test [5] and in test [7].

As to `COc1cccc(Br)c1`, the outcome in [1], in test [2], in test [3], in test [4], in test [5] and in [7] was inactive.
